From PubChem BioAssay AID1159580 (chemical genetic matrix, 2015)
Where “and” joins values, the source holds several entries; their conditions need not be identical. Identical values can stand only once. The whole screen tested about 5,500 compounds, of which about 2,000 (36%) were called active. Inconclusive results (about 18%) are left out. Cut-off read from the data, not from the text of the source: active = normalized growth mostly below about 0.91 (no sharp cut-off); inconclusive = no clear call, values can overlap the other calls; inactive = mostly above about 0.92. The list shows a part of the results.

Experiment: chemical genetic growth profiling, strain panel (AID 1159580);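 note: tested at 20 µM; growth read once vehicle control cultures reached saturation at 30 °C; 1 = growth at the plate median or of vehicle wells; lower values mean less growth of the strain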
Details: S. cerevisiae deletion strains, growth OD

Measured: normalized growth

O=C(O)c1cc(=O)c2c(Cl)cc(Cl)cc2[nH]1
inactive: locus YAL013W, strain DEP1, stronger effect = lower value 1 | locus YAL021C, strain ccr4, stronger effect = lower value 1 | locus YAL026C, strain drs2, stronger effect = lower value 1.02 | locus YAL030W, strain snc1, stronger effect = lower value 1.02 | locus YAL040C, strain CLN3, stronger effect = lower value 0.995 | locus YBL061C, strain skt5, stronger effect = lower value 1.01 | locus YBR009C, strain hhf1, stronger effect = lower value 1 | locus YBR021W, strain FUR4, stronger effect = lower value 1 | locus YBR023C, strain chs3, stronger effect = lower value 1.02 | locus YBR171W, strain sec66, stronger effect = lower value 1.01 | locus YBR229C, strain ROT2, stronger effect = lower value 1.01 | locus YBR231C, strain swc5, stronger effect = lower value 1.02 | locus YBR279W, strain paf1, stronger effect = lower value 1.01 | locus YCL011C, strain gbp2, stronger effect = lower value 1.01 | locus YCL016C, strain dcc1, stronger effect = lower value 1.01 | locus YCL029C, strain bik1, stronger effect = lower value 1.01 | locus YCL061C, strain MRC1 (second series), stronger effect = lower value 0.998 | locus YCL061C, strain MRC1, stronger effect = lower value 1.02 | locus YCL069W, strain vba3, stronger effect = lower value 1 | locus YCR088W, strain abp1, stronger effect = lower value 1.01 | locus YDL005C, strain med2, stronger effect = lower value 1.01 | locus YDL035C, strain GPR1, stronger effect = lower value 1.01 | locus YDL040C, strain nat1, stronger effect = lower value 1.01 | locus YDL074C, strain BRE1, stronger effect = lower value 1 | locus YDL101C, strain DUN1, stronger effect = lower value 1.01 | locus YDL134C, strain PPH21, stronger effect = lower value 1.02 | locus YDL185W, strain tfp1, stronger effect = lower value 1.01 | locus YDL192W, strain arf1, stronger effect = lower value 1.02 | locus YDR001C, strain nth1, stronger effect = lower value 1.01 | locus YDR069C, strain doa4, stronger effect = lower value 1.02 | locus YDR101C, strain arx1, stronger effect = lower value 1.03 | locus YDR137W, strain rgp1, stronger effect = lower value 1.02 | locus YDR150W, strain NUM1, stronger effect = lower value 0.999 | locus YDR159W, strain sac3, stronger effect = lower value 1.01 | locus YDR162C, strain NBP2, stronger effect = lower value 1.02 | locus YDR195W, strain ref2 1.02 | locus YDR297W, strain sur2, stronger effect = lower value 1.01 | locus YDR318W, strain mcm21, stronger effect = lower value 1.02 | locus YDR334W, strain swr1, stronger effect = lower value 1.01 | locus YDR335W, strain msn5, stronger effect = lower value 1.01 | locus YDR363W, strain ESC2, stronger effect = lower value 0.974 | locus YDR388W, stronger effect = lower value 1.01 | locus YDR392W, strain spt3, stronger effect = lower value 0.979 | locus YDR502C, strain sam2, stronger effect = lower value 1.01 | locus YEL003W, strain gim4, stronger effect = lower value 1.01 | locus YEL037C, strain rad23, stronger effect = lower value 1.01 | locus YEL061C, strain CIN8 (second series), stronger effect = lower value 1.01 | locus YEL061C, strain CIN8, stronger effect = lower value 1 | locus YER002W, strain NOP16, stronger effect = lower value 1 | locus YER015W, strain faa2, stronger effect = lower value 1.02 | locus YER016W, strain bim1, stronger effect = lower value 1.01 | locus YER110C, stronger effect = lower value 1.03 | locus YER111C, strain swi4, stronger effect = lower value 1.02 | locus YER155C, strain BEM2 (second series), stronger effect = lower value 1.03 | locus YER155C, strain BEM2, stronger effect = lower value 0.994 | locus YER167W, strain BCK2, stronger effect = lower value 1 | locus YFR010W, strain ubp6, stronger effect = lower value 1.02 | locus YGL078C, strain dbp3, stronger effect = lower value 1.01 | locus YGL086W, strain mad1, stronger effect = lower value 1.02 | locus YGL167C, strain pmr1, stronger effect = lower value 1.02 | locus YGL173C, strain kem1, stronger effect = lower value 1.02 | locus YGL227W, strain vid30, stronger effect = lower value 1.01 | locus YGL240W, strain doc1, stronger effect = lower value 1.02 | locus YGL248W, strain PDE1, stronger effect = lower value 1.01 | locus YGL253W, strain hxk2, stronger effect = lower value 1.02 | locus YGR078C, strain PAC10, stronger effect = lower value 1 | locus YGR135W, strain pre9, stronger effect = lower value 1.03 | locus YGR229C, strain SMI1, stronger effect = lower value 1.05 and 0.981 | locus YGR252W, strain gcn5, stronger effect = lower value 1 | locus YHR013C, strain ard1, stronger effect = lower value 0.987 | locus YHR027C, strain rpn1, stronger effect = lower value 1.02 | locus YHR030C, strain SLT2, stronger effect = lower value 1 | locus YHR079C, strain IRE1 (second series), stronger effect = lower value 1.01 | locus YHR094C, strain hxt1, stronger effect = lower value 1.02 | locus YHR129C, strain ARP1, stronger effect = lower value 1.01 | locus YHR142W, strain chs7, stronger effect = lower value 1.02 | locus YHR200W, strain rpn10, stronger effect = lower value 1.01 | locus YIL066C, strain RNR3, stronger effect = lower value 1.01 | locus YIL073C, strain SPO22, stronger effect = lower value 1.04 | locus YIL125W, strain kgd1, stronger effect = lower value 1.01 | locus YIR030C, strain dcg1, stronger effect = lower value 1.01 | locus YJL092W, strain hpr5, stronger effect = lower value 1.01 | locus YJL095W, strain BCK1 (second series), stronger effect = lower value 1.01 | locus YJL095W, strain BCK1, stronger effect = lower value 0.998 | locus YJL115W, strain asf1, stronger effect = lower value 1.01 | locus YJL129C, strain trk1, stronger effect = lower value 1.01 | locus YJL134W, strain LCB3, stronger effect = lower value 1.01 | locus YJL154C, strain vps35, stronger effect = lower value 1.01 | locus YJL164C, strain tpk1, stronger effect = lower value 1.01 | locus YJL166W, strain qcr8, stronger effect = lower value 1.02 | locus YJL168C, strain set2, stronger effect = lower value 1.02 | locus YJL187C, strain SWE1 (second series), stronger effect = lower value 1
